CtBP-E1A inh: CtBP/E1A binding inhibition | activity change, % (test concentration not listed) | 340,000 tested, 0.49% active | AlphaScreen GST-E1A/His-CtBP binding, 1536-well; hits give low values; in the data active = activity change below about -65%; inconclusive = mostly about -30% to -63%
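Homogeneous bead-based format: GST-tagged E1A captured on glutathione donor beads, His-tagged CtBP on nickel acceptor beads; compounds precede bead addition by 2 h at 37 °C.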
GALK inhibitor: galactokinase (human) inhibition. P51570. AID 1868. Potency, µM (titrated, usually from 57.5 µM), inactives show top-dose activity change, negative = inhibition, usual class: inhibitors. Purified GALK, Kinase-Glo residual ATP luminescence. 270,000 tested, 0.007% active; note: potency is the fitted concentration of half-maximal effect
Target sequence (P51570 whole entry, looked up): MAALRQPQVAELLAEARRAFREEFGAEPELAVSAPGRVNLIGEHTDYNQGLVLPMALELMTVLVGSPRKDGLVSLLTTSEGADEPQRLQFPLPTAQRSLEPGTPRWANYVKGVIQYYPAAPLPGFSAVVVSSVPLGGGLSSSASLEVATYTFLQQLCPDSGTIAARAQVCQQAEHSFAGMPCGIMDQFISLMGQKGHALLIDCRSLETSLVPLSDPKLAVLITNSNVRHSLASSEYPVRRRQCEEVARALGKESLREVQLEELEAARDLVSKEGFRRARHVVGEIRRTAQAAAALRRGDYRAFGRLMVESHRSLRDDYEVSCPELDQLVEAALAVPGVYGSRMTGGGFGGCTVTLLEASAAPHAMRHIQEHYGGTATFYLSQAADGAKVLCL
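Quantitative HTS: GALK 5 nM, ATP 35 uM, galactose 100 uM, 1 h room temperature, then luciferase-based ATP detection.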
Six1-Eya2 blk: Six1/Eya2 interaction inhibition; AlphaScreen GST-Six1/His-Eya2 binding, biochemical; hits give low values; activity change, % (no concentration beside the values); 360,000 tested, 0.56% active; AID 651725; in the data active = activity change below about -65%; inconclusive = mostly about -30% to -63%
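Six1/Eya2 binding was read as AlphaScreen signal after compounds were pinned into GST-Six1 plus His-tagged Eya2 (5X stock 250/500 nM) in pH 8.0 Tris/NaCl/TCEP buffer, beads added, then incubated 1 h, 37 C, dark.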
rTrxR1 inhibitor: blocks rat thioredoxin reductase 1; O89049; recombinant rTrxR1, NADPH fluorescence consumption, selenite substrate; Potency, µM (top dose mostly 114 µM), for inactives: at the top dose activity change, negative = inhibition, usual class: inhibitors; 390,000 tested, 1% active; note: potency is the fitted concentration of half-maximal effect; nearly all actives have a fitted effect of over 65% in size
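Rat TrxR1 (90 nM in the dispensed reagent) was pre-reduced with 400 uM NADPH for 5 min at room temperature, then incubated with compound for 15 min. After 400 uM selenite was added, NADPH fluorescence (Ex 340/Em 450 nm) was followed for 8 min.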
TrxR1 substrate: is turned over as a substrate by rat TrxR1; O89049; purified TrxR1 substrate turnover, NADPH consumption readout; Potency, µM (doses to about 114 µM), inactives show at the highest dose activity change, negative = substrate turnover; 390,000 tested, 0.01% active; AID 588456; note: potency is the fitted concentration of half-maximal effect; nearly all actives have a fitted effect of over 50% in size
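Rat TrxR1, dispensed at 90 nM, was prereduced with 400 uM NADPH (final) for 5 min at ~22 deg C, then incubated with compound 15 min before 400 uM selenite. A first-read NADPH fluorescence drop versus no-compound background flagged substrates.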
Eya2 inh: blocks the phosphatase activity of human Eya2; O00167; recombinant Eya2, OMFP fluorescence dephosphorylation (OMFP is methylfluorescein phosphate); Potency, µM (highest dose often 76.9 µM), inactives show at the highest dose activity, negative = inhibition, most hits filed as inhibitors; 330,000 tested, 0.006% active; note: potency is the fitted concentration of half-maximal effect
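Eya2 (0.2 uM) preincubated 10 min at ambient with compound, then OMFP substrate added at 50 uM; 10 min reaction in 50 mM HEPES pH 7.5, 50 mM NaCl, 5 uM MgCl2, 0.05% BSA, 1 mM DTT. Fluorescence read at Ex 485/Em 525 nm.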
Active calls of the source: *; u = inconclusive; x = no result given; ! = not confirmed by another sample; [ ] = remark or other dose. A selection: hits, their analogues and other compounds. The true share with any hit is near 1.5%. Unless noted, calls come from the whole dose curve; as a rule, active = well fitted curve in the direction sought with a large enough effect; inconclusive = small, poorly fitted or top-dose-only effect, or another doubt; inactive = no such curve, though single readings can be large; an effect the other way counts as inactive or inconclusive. % is set by controls: 0 for no effect and ±100 for the full control effect.

SMILES | CtBP-E1A inh | GALK inhibitor | Six1-Eya2 blk | rTrxR1 inhibitor | TrxR1 substrate | Eya2 inh
COc1ccccc1C(=O)NNC1=C(C(=O)C(F)(F)F)CCC1 | 6 | -2% | -6 | 45µM* | 4% | -3%
CC(C)CCn1c(=O)c2cccnc2n(CC(=O)Nc2ccccc2F)c1=O | x | x | x | 2% | 1% | x
O=C(C=Cc1ccccc1)c1cccs1 | 0 | x | 0 | 71µM* | -10% | x
CCN(CC)c1ccc(/C=C2\SC(=O)N(C(C)C)C2=O)o1 | -1 | -4% | 0 | 4µM* | -19%[57.1 µM] | 20%
O=C(CCc1ccccc1)NN1C(=O)C2C3C=CC(O3)C2C1=O (stereo not given) | 5 | 0% | 0 | 45µM* | -8% | -4%
Cc1ccc(C(=O)N/N=C/c2ccc(-c3ccccc3[N+](=O)[O-])o2)cn1 | u | -2% | -69* | -30% | -14% | -1%
CC1(C)CC(=O)C2=C(C1)N(c1ccccc1)C(N)=C(C#N)C2c1cccnc1 (stereo not given) | 10 | 7% | 9 | 79µM* | 2% | 0%
CC(C)[C@@H]1CC[C@@H](C)C[C@@H]1P(=O)(c1ccccc1)c1ccccc1 | x | x | x | 8%[57.1 µM] | 1%[57.1 µM] | -13%
NC(=O)C1CCN(C2=C(Cl)C(=O)c3ccccc3C2=O)CC1 | -2 | u | -6 | 1µM* | -15% | -12%
CC(C(Sc1ccccc1N)c1ccccc1)[N+](=O)[O-] (stereo not given) | -4 | 2% | -16 | 6.3µM* | 0% | -1%
O=C(NCc1ccccn1)c1ccc(CS(=O)(=O)Cc2ccc(Cl)cc2)o1 | 6 | -1% | 5 | u | 2% | -10%
CC(C)(C)c1ccc(NC(=O)COC(=O)c2ccccc2OCC(=O)Nc2ccc(Br)cc2)cc1 | x | x | x | 1% | -10% | x
Cc1c(NS(=O)(=O)c2ccccc2)cc(Cl)c(O)c1C | -4 | -2% | 6 | 25µM* | 8% | 1%
c1ccc(CNCCC(Cc2ccccc2)c2ccco2)cc1 (stereo not given) | 3 | 1% | -24 | 10%[57.1 µM] | -18%[57.1 µM] | u
Cc1coc2c(C)c3oc(=O)c(CC(=O)N[C@@H](CC(C)C)C(=O)O)c(C)c3cc12 | -4 | 1% | -3 | -2% | 14% | -7%
O=C(N/N=C/c1cc(Cl)cc([N+](=O)[O-])c1O)c1cccc(S(=O)(=O)N2CCOCC2)c1 | -87* | x | -91* | u | -21% | 6%
O=C(COc1ccccc1C(=O)Nc1ccccc1F)Nc1ccc(Br)cc1 | x | x | x | 9% | 2% | x
Cc1cccc(NC(=O)CCC(=O)N/N=C/c2cc([N+](=O)[O-])ccc2O)c1 | -90* | 1% | -79* | -3% | -8% | -8%
COc1cccc(/C=N/Nc2snc(SC)c2C#N)c1O | -76* | x | u | -12% | -10% | 0%
O=C(COc1ccc(Cl)cc1)N/N=C/c1cccc2cccnc12 | u | 0% | u | -7% | 7% | -15%
Cc1nnc(SCC(=O)NCc2ccco2)n1-c1ccccc1 | -7 | 1% | 4 | -4% | 0% | 2%
Cc1ccc(-c2cc(-c3ccc(F)cc3)c(C#N)c(N)n2)o1 | 3 | x | -4 | 16µM* | 81% | -2%
O=C(O)C1Nc2ccccc2C2C=CCC12 (stereo not given) | x | x | x | 3.5µM* | -5% | x
Cc1cc2oc(C(=O)Nc3ccc(S(=O)(=O)N4CCCCCC4)cc3)cc(=O)c2cc1C | x | x | x | 16% | 0% | x
O=c1cc(C(F)(F)F)nc(-n2[nH]c3c(c2=O)CCCC3)[nH]1 | -88* | -2% | -85* | 36%[57.1 µM] | 15%[57.1 µM] | u
SMILES | CtBP-E1A inh | GALK inhibitor | Six1-Eya2 blk | rTrxR1 inhibitor | TrxR1 substrate | Eya2 inh
CC(C)C(N)c1csc(Nc2ccc(C(=O)NCCCO)cn2)n1 (stereo not given) | -75* | x | u | x | x | x
O=C(CCCn1cnc([N+](=O)[O-])n1)Nc1cc(Cl)ccc1O | -17 | 4% | -23 | -9%[57.1 µM] | -4%[57.1 µM] | 2%
CCN1/C(=C/C(C)=C/c2sc3ccccc3[n+]2CC)Sc2ccccc21 | u | 11% | -80*! | 17%[57.1 µM] | -5%[57.1 µM] | u
O=C(CN1CCN(S(=O)(=O)c2ccc(Cl)cc2)CC1)c1ccc(O)c(O)c1 | x | 1% | -9 | 25µM* | -9% | 8%
S=C(NCc1ccccc1)NCc1ccccc1Cl | -68* | -1% | -3 | -1% | -9% | 5%
O=C(Nc1ccc(Cc2ccncc2)cc1)C1CCC(N2C(=O)C3C4C=CC(C5CC45)C3C2=O)CC1 (stereo not given) | -13 | -5% | -1 | 0% | -8% | -25%
Cc1ccc(S(=O)(=O)ON2C(=O)c3ccccc3C2=O)c(C)c1 | 1 | 0% | -2 | 3.5µM* | 51% | -2%
CN(C(=O)COC(=O)c1ccc(C(C)(C)C)cc1)C1CCS(=O)(=O)C1 (stereo not given) | 13 | x | 11 | -5% | -2% | 4%
Cc1cccn2c(=O)c(C(=O)NCCc3ccccc3)c(O)nc12 | x | x | x | 32% | 39% | x
COc1ccc(NC(=O)Cn2c(CCC(=O)O)ccc2-c2ccccc2)cc1Cl | x | x | x | 8% | 10% | x
C=CSc1sc(Cl)c(N2CCOCC2)c1[N+](=O)[O-] | 22 | 2% | -6 | -9%[57.1 µM] | 3%[57.1 µM] | 1%
Cc1ccc(/C=C/C(=O)Nc2nn[nH]n2)o1 | -1 | 0% | -10 | 50µM* | -19% | 6%
C=CCn1c(SCC(C)=O)nc2scc(-c3ccc(C)o3)c2c1=O | -1 | 8% | -13 | -64% | 6%[57.1 µM] | -1%
O=C(NCc1ccco1)C1Cc2ccccc2CN1C(=O)c1ccco1 (stereo not given) | 0 | 7% | 12 | -43% | -21%[11.4 µM] | -6%
[O-]/[N+](=C/c1cccnc1)c1ccc(Br)cc1 | 1 | 0% | 7 | -2% | -9% | -8%
CSc1ccc(CCNC(=O)CN2C(=O)COc3ccc(S(=O)(=O)N4CCCC4)cc32)cc1 | x | x | x | 11% | -7% | x
CC(C)CSc1oc(-c2ccco2)nc1S(=O)(=O)c1ccccc1 | 3 | 0% | 1 | -11% | -4% | -9%
Clc1ccc2c(ccc[n+]2CCC2CCCCC2)c1 | x | x | x | 11% | 2% | x
COCc1c(C(=O)N/N=C\c2ccccn2)nnn1-c1nonc1N | -70* | -1% | -74* | -4% | -3% | -8%
Cc1nnc(N/N=C/c2ccccc2O)n1N | -87* | 0% | -78* | 8% | -14% | -6%
CC(=O)NC(c1ccco1)c1cc(Cl)c2cccnc2c1O (stereo not given) | x | x | x | x | x | -7%
CCOC(=O)Cc1csc(NC(=O)NC2(C(F)(F)F)Oc3ccccc3O2)n1 | 6 | 0% | -2 | 11µM* | -5% | -16%

Screening data (PubChem BioAssay)
